Counter-ions that a name gives are not always drawn.
system: hN + hpA co-culture (H1 iNGN2 human neurons + human primary astrocytes); assay: presynaptic density (SYNAPSIN1 puncta per MAP2 neurite area), Z-score vs DMSO controls; higher = more presynaptic puncta (synapse-promoting); details: 3 µM; 72 h
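Also: immunostained co-cultures imaged by high-content microscopy, Z-score per plate against mean and SD of 0.1% DMSO wells, compounds added on differentiation day 18, analysed day 21.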

**Q.** With CC(C)(C)NC(=O)[C@H]1CC[C@H]2[C@@H]3CC[C@H]4NC(=O)C=C[C@]4(C)[C@H]3CC[C@]12C [Finasteride] as the compound, how does the “presynaptic density (Z-score)” value read?
**A.** Its value is -0.206.

**Q.** With C[C@]1(c2nc3c(C(N)=O)cccc3[nH]2)CCCN1 [Veliparib (ABT-888)] as the compound, how does the “presynaptic density (Z-score)” value read?
**A.** The value was 0.43.

**Q.** How did the “presynaptic density (Z-score)” value turn out when Cc1[nH]c(/C=C2\C(=O)Nc3ccc(S(=O)(=O)Cc4c(Cl)cccc4Cl)cc32)c(C)c1C(=O)N1CCC[C@@H]1CN1CCCC1 was run?
**A.** The value was -4.53.

**Q.** C[C@@H]1CN(CC(=O)Nc2ccc3c(c2)Cc2cccc(-c4cc(=O)cc(N5CCOCC5)o4)c2S3)C[C@H](C)O1 was tested. Which “presynaptic density (Z-score)” value did it give?
**A.** Its value is -1.12.

**Q.** Which “presynaptic density (Z-score)” value does the source give for CCN1CCCC1CNC(=O)c1cc(S(N)(=O)=O)ccc1OC (single isomer, unassigned; (-)) [(-)-Sulpiride] here?
**A.** Its value is -1.09.

**Q.** Which “presynaptic density (Z-score)” value does the source give for CC(CCc1ccccc1)NCC(O)c1ccc(O)c(C(N)=O)c1 (configuration not stated) [Labetalol HCl] here?
**A.** The value was -0.733.

**Q.** With CCOC(=O)c1ccc(N2NC(=O)C(=Cc3ccc([N+](=O)[O-])o3)C2=O)cc1 as the compound, how does the “presynaptic density (Z-score)” value read?
**A.** The value was 0.0787.

**Q.** For CCOc1nc2cccc(C(=O)O)c2n1Cc1ccc(-c2ccccc2-c2nnn[nH]2)cc1 [Candesartan], which “presynaptic density (Z-score)” value is on record?
**A.** The value was 0.323.

**Q.** COCCOc1ccc2c(c1)ncn2-c1ccc2cccc(N3CCC(N)CC3)c2n1 was tested. Which “presynaptic density (Z-score)” value did it give?
**A.** Its value is -0.271.

**Q.** How did the “presynaptic density (Z-score)” value turn out when O=C(O)Cc1cccc(OCCCN(Cc2cccc(C(F)(F)F)c2Cl)CC(c2ccccc2)c2ccccc2)c1 was run?
**A.** The value was -1.54.

**Q.** How did the “presynaptic density (Z-score)” value turn out when Cc1cccc(CC(=O)N2CCc3c2ccc(-c2cn(C)c4ncnc(N)c24)c3F)n1 was run?
**A.** The value was -0.752.

**Q.** Which “presynaptic density (Z-score)” value does the source give for CC(C)[C@H](O)C(=O)N[C@@H](C)C(=O)N[C@@H]1C(=O)N(C)CCc2ccccc21 here?
**A.** Its value is -0.185.
